Reference: PubChem BioAssay (NCATS)
Results filed as inconclusive are left out. Values without a mark were called inactive. Active and inactive are the calls of the source. Calls follow the shape of the dose curve; as a rule, active = well fitted curve in the direction sought with a large enough effect; inconclusive = small, poorly fitted or top-dose-only effect, or another doubt; inactive = no such curve, though single readings can be large; an effect the other way counts as inactive or inconclusive.

Assay: qHTS of pediatric cancer cell lines to identify multiple opportunities for drug repurposing: Confirmatory screen for RD cells (AID 1347124);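 also: cells exposed to compound for 48 h before viability readout; nearly all actives have a fitted effect of over 65% in size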
Settings: RD rhabdomyosarcoma cell viability; series mostly up to 45.9 µM; activity change, negative = cytotoxic: at the top concentration
Summary of the method: (§1)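 Cells (500-1,000/well) in growth media were settled 5 h at 37 degrees C, then given compounds for 48 h. Viability was read as CellTiter-Glo luminescence. Primary runs used MIPE at 11 points (0.78 nM-46 µM) and NPC at 8 points (0.59 nM-46 µM); follow-ups used 11 points.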
% is scaled to controls: 0 for no effect and ±100 for the full control effect; potency is read from the fitted curve at half-maximal effect.

Row | Compound | activity change, negative = cytotoxic | Potency
1 | CN1C[C@H](C(=O)N[C@]2(C)O[C@@]3(O)[C@@H]4CCCN4C(=O)[C@H](Cc4ccccc4)N3C2=O)C[C@@H]2c3cccc4[nH]cc(c34)C[C@H]21 | 4.28% | –
2 | C[n+]1cc2c3c(ccc2c2ccc4cc5c(cc4c21)OCO5)OCO3 | – | 1.82 µM (active)
3 | C[C@]12C=CC(=O)C=C1CC[C@H]1[C@@H]3C[C@@H](O)[C@](O)(C(=O)CO)[C@@]3(C)C[C@H](O)[C@@]12F | – | 7.37 µM (active)
4 | Nc1nc(N)c2nc(-c3ccccc3)c(N)nc2n1 | -10.4% | –
5 | C[C@]12CC[C@@H]3c4ccc(O)cc4C[C@@H](CCCCCCCCCS(=O)CCCC(F)(F)C(F)(F)F)[C@H]3[C@@H]1CC[C@@H]2O (stereo partly drawn) | 10.4% | –

Assay: qHTS of pediatric cancer cell lines to identify multiple opportunities for drug repurposing: Confirmatory screen for Rh18 cells (AID 1347125); also: nearly all actives have a fitted effect of over 55% in size
Settings: Rh18 rhabdomyosarcoma cells, viability; series mostly up to 45.9 µM; activity change, negative = cytotoxic: at the top concentration
Summary of the method: as §1

Row | Compound | activity change, negative = cytotoxic | Potency
6 | CN1C[C@H](C(=O)N[C@]2(C)O[C@@]3(O)[C@@H]4CCCN4C(=O)[C@H](Cc4ccccc4)N3C2=O)C[C@@H]2c3cccc4[nH]cc(c34)C[C@H]21 | 2.52% | –
7 | NCCCNCCSP(=O)(O)O | 1.32% [at 9.58 µM] | –
8 | C[n+]1cc2c3c(ccc2c2ccc4cc5c(cc4c21)OCO5)OCO3 | – | 1.62 µM (active)
9 | C[C@]12C=CC(=O)C=C1CC[C@H]1[C@@H]3C[C@@H](O)[C@](O)(C(=O)CO)[C@@]3(C)C[C@H](O)[C@@]12F | – | 9.27 µM (active)
10 | Nc1nc(N)c2nc(-c3ccccc3)c(N)nc2n1 | 3.06% | –
11 | C[C@]12CC[C@@H]3c4ccc(O)cc4C[C@@H](CCCCCCCCCS(=O)CCCC(F)(F)C(F)(F)F)[C@H]3[C@@H]1CC[C@@H]2O (stereo partly drawn) | -19.4% | –
12 | CN/C(=C\[N+](=O)[O-])NCCSCc1ccc(CN(C)C)o1 | 1.77% | –

Assay: qHTS of pediatric cancer cell lines to identify multiple opportunities for drug repurposing: Confirmatory screen for Rh30 cells (AID 1347126); also: nearly all actives have a fitted effect of over 55% in size
Settings: Rh30 rhabdomyosarcoma cell viability; series mostly up to 45.9 µM; activity change, negative = cytotoxic: at the top concentration
Summary of the method: as §1

Row | Compound | activity change, negative = cytotoxic | Potency
13 | CN1C[C@H](C(=O)N[C@]2(C)O[C@@]3(O)[C@@H]4CCCN4C(=O)[C@H](Cc4ccccc4)N3C2=O)C[C@@H]2c3cccc4[nH]cc(c34)C[C@H]21 | -5.48% | –
14 | NCCCNCCSP(=O)(O)O | -18.1% [at 9.47 µM] | –
15 | C[C@]12C=CC(=O)C=C1CC[C@H]1[C@@H]3C[C@@H](O)[C@](O)(C(=O)CO)[C@@]3(C)C[C@H](O)[C@@]12F | – | 7.37 µM (active)
16 | Nc1nc(N)c2nc(-c3ccccc3)c(N)nc2n1 | -26.3% | –
17 | C[C@]12CC[C@@H]3c4ccc(O)cc4C[C@@H](CCCCCCCCCS(=O)CCCC(F)(F)C(F)(F)F)[C@H]3[C@@H]1CC[C@@H]2O (stereo partly drawn) | -18.7% | –
18 | CN/C(=C\[N+](=O)[O-])NCCSCc1ccc(CN(C)C)o1 | – | 0.185 µM (active)
